Hits are enriched below; roughly 18% of the tested compounds scored in any of these assays.
VDR inh: blocks the human vitamin D receptor; P11473; VDR-SRC2-3 peptide fluorescence polarization, 2 h; Potency, µM, for inactives: max response, negative = inhibition, usual class: inhibitors; 400,000 tested, 0.93% active; AID 504847
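Reagent solutions, kept cold and dark, are dispensed first; compounds are then pinned in at 23 nl, plates briefly spun, and incubated 2 h at ambient temperature. Inhibition of VDR–SRC2-3 peptide binding is read by fluorescence polarization.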
TDP1 inh: blocks human tyrosyl-DNA phosphodiesterase 1. Potency, µM (titrated, usually from 130 µM), inactives show top-dose activity change, negative = inhibition, usual class: inhibitors. Q9NUW8. 350,000 tested, 0.28% active. AID 485290. recombinant TDP1, AlphaScreen DNA substrate cleavage; further: nearly all actives have a fitted effect of over 40% in size
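Recombinant human Tdp1 (E. coli-expressed, 1 nM final) preincubated with compounds 15 min at room temperature, then 5'-biotin/3'-phosphotyrosine-FITC DNA substrate (15 nM final) added for 5 min. AlphaScreen beads (10 ug/ml final) added 10 min; cleavage lowers signal.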
DT40 TDP1 CPT: growth inhibition of DT40 Tdp1-/-;hTDP1 cells with camptothecin (screen for TDP1 inhibitors); chicken DT40 Tdp1-/-;hTDP1 cells + 20 nM CPT, ATP luminescence, 48 h; Potency, µM (highest dose often 46.2 µM), for the others: top-dose activity change, negative = growth inhibition, actives largely listed as inhibitors; 420,000 tested, 12% active; further: nearly all actives have a fitted effect of over 55% in size
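Cell growth measured by CellTiter-Glo luminescence after a minimum 48 h, 37 C compound exposure with 20 nM CPT in Tdp1-knockout DT40 cells stably expressing hTDP1, seeded 400/well; qHTS titration format.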
PLK1 PBD block: PLK1 (human) polo-box domain binding inhibition; Potency, µM, inactives show max response, negative = inhibition, actives largely listed as inhibitors; 360,000 tested, 2.8% active; Plk1 PBD binding of FITC phosphopeptide, fluorescence polarization; AID 720504; further: series mostly up to about 57 µM; nearly all actives have a fitted effect of over 65% in size
Target sequence (P53350 whole entry, looked up, the tested form may be a part): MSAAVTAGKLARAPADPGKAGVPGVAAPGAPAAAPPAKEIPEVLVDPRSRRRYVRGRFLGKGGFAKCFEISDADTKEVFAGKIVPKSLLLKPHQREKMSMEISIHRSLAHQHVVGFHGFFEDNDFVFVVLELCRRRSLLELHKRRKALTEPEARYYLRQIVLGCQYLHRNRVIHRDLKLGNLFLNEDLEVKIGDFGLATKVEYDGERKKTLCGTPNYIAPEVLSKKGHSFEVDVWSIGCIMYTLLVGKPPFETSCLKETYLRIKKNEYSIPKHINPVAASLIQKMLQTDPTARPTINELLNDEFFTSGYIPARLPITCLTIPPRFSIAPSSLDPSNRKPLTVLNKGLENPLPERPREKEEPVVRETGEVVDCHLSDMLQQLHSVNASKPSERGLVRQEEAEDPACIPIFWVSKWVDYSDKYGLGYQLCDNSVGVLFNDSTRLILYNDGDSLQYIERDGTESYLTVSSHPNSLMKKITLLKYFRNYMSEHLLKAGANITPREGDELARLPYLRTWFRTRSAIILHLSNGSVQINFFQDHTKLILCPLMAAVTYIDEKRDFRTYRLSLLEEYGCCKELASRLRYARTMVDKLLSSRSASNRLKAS
DT40 TDP1 no CPT: qHTS for Inhibitors of human tyrosyl-DNA phosphodiesterase 1 (TDP1): qHTS in cells in absence of CPT. Potency, µM (top dose mostly 46.2 µM), for the others: at the highest dose activity change, negative = growth inhibition, hits mostly inhibitors. DT40 Tdp1-/- hTDP1 cells, no CPT, ATP luminescence, 48 h. 420,000 tested, 15% active; further: nearly all actives have a fitted effect of over 55% in size
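Cells were dispensed at 400 per well, compounds added by pin tool, plates incubated ≥48 hr at 37 °C, then CellTiter-Glo added for 30 min at room temperature before luminescence reading. Line: DT40 Tdp1-/- complemented with hTDP1; camptothecin omitted.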
KAT2A inh: inhibitors of human GCN5L2 histone acetyltransferase; 390,000 tested, 0.21% active; AID 504327; GCN5L2 HAT assay, ThioGlo1 CoA-SH fluorescence; Q92830; Potency, µM (titrated, usually from 58.9 µM), inactives show at the highest dose activity change, negative = inhibition, most hits filed as inhibitors
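Compounds, pin-transferred from DMSO stocks, meet 20nM GCN5L2 for 15 min before the reaction begins with H3(1-25) peptide (75uM) and acetyl-CoA (70uM). Thiol-reactive ThioGlo1 reports CoA release over 20 min at room temperature.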
The depositor's hits bear a star; ? = inconclusive; . = not tested or not shown; [ ] = another dose, or the depositor's remark. The call rests on the fitted dose curve; in most records, active means well fitted curve in the direction sought with a large enough effect; inconclusive means small, poorly fitted or top-dose-only effect, or another doubt; inactive means no such curve, though single readings can be large; an effect the other way counts as inactive or inconclusive. On the % scale 0 is the no-effect control and ±100 the full control effect; potency means the concentration at half of the fitted maximal effect.

SMILES	VDR inh	TDP1 inh	DT40 TDP1 CPT	PLK1 PBD block	DT40 TDP1 no CPT	KAT2A inh
Cc1ccc(-n2nc(C)c3c2NC2=C(C(=O)CC(C)(C)C2)C3c2ccccc2OCC(=O)O)cc1 (stereo not given)	-27%	5%	?	27µM*	?	-8%
Cc1ccc(S(=O)(=O)/N=C(\CCl)N2CCOCC2)cc1	-5%	3%	15µM*	-27%	16µM*	1%
O=C(COC(=O)c1cccc(Br)c1)NCC1CCCO1 (stereo not given)	1%	1%	-10%	2%	-3%	-4%
CCCc1cc(-c2n[nH]c(=S)n2CC(C)C)cs1	-21%	-3%	?	-12%	21µM*	-4%
CC[C@H](C)[C@H](NC(=O)CNC(=O)[C@H](CCCNC(=N)N)NC(=O)[C@H](CO)NC(=O)[C@H](C)NC(=O)[C@H](Cc1ccc(O)cc1)NC(=O)[C@H](Cc1c[nH]c2ccccc12)NC(=O)[C@H](C)NC(=O)[C@@H]1CCCN1C(=O)[C@H](CC(N)=O)NC(=O)[C@@H](NC(=O)[C@H](CC(=O)O)NC(=O)[C@@H]1CCCN1C(=O)[C@@H](NC(=O)[C@H](CCCNC(=N)N)NC(=O)[C@@H](NC(=O)[C@H](CCC(=O)O)NC(=O)[C@H](CCSC)NC(=O)[C@H](CO)NC(=O)[C@H](Cc1cnc[nH]1)NC(=O)[C@H](CCCNC(=N)N)NC(=O)[C@H](Cc1cnc[nH]1)NC(=O)[C@@H](NC(=O)[C@H](CCCNC(=N)N)NC(=O)[C@@H](N)CO)[C@@H](C)O)[C@@H](C)CC)[C@@H](C)O)[C@@H](C)CC)C(=O)N[C@@H](CCCNC(=N)N)C(=O)N1CCC[C@H]1C(=O)N[C@H](C(=O)NCC(=O)N[C@@H](CCCNC(=N)N)C(=O)N[C@@H](Cc1ccccc1)C(N)=O)C(C)C	-1%	17%	.	.	.	1%
CC1CCN(c2ccccc2NC(=S)NC(=O)C(C)(C)C)CC1	17%	5%	?	-3%	?	-8%
Cc1ccc2nc(/C=C/c3ccc(N(C)C)cc3)ccc2c1	.	.	13µM*	.	13µM*	.
Cc1ccc(-c2nnc(CN3CCCCC3C)o2)cc1 (stereo not given)	-1%	.	-12%	-13%	1%	-1%
COC(=O)c1cccc(NC(=O)c2cc3sccc3n2C)c1	1%	12%	?	-8%	21µM*	-22%
CC(C)CC(=O)N1CCC(N2CCN(c3ccccc3)CC2)CC1	?	-5%	-10%	30µM*	-18%	3%
N#CCC(=O)Nc1ccc(C(=O)N2CCN(S(=O)(=O)c3ccc4ccccc4c3)CC2)cc1	-16%	.	-16%	4%	13%	-1%
O=C(CCCCC(=O)NN=Cc1ccccc1O)NN=Cc1ccccc1O	-9%	.	5.8µM*	2%	5.8µM*	.
COC(=O)[C@H](Cc1ccccc1)NC(=O)O[C@@H]1C(=O)c2cc(OC)ccc2O[C@H]1c1cccc(OC)c1	-3%	9%	.	.	.	.
OC[C@H]1O[C@@H](O[C@@H]2[C@@H](CO)O[C@](O)(CO)[C@H]2O)[C@H](O)[C@@H](O)[C@H]1O	17%	7%	-11%	.	-7%	-4%
Cc1ccc(C(=O)NC(Cc2cccc(C(F)(F)F)c2)C(=O)O)cc1 (stereo not given)	-7%	0%[56.1 µM]	3%	-11%	4%	2%
Cc1cccc(-c2nnc(SCc3ccc(C#N)cc3)n2Cc2ccco2)c1	-1%	4%	?	-3%	23µM*	-7%
CN(C)Cc1nc2ccccc2c(=O)n1Cc1nc(C(C)(C)C)cs1	-4%	5%	?	-4%	?	-1%
COc1cc(/C=C/C(=O)OCC(=O)N2CCC(C)CC2)ccc1OCC#N	0%	-1%	3%	3%	3%	-4%
Cc1noc(Cn2c(=O)c3ccccc3n(CC(=O)Nc3ccc(C(C)C)cc3)c2=O)n1	0%	8%	?	.	16µM*	-10%
COc1cc(CC(=O)OCC(=O)NC2CCCC2)cc(OC)c1OC	-3%	2%	-7%	2%	14%	1%
COc1cc2ccccc2cc1C(=O)N1CCN(c2ccccn2)CC1	2%	0%	4%	2%	-23%	-1%
Cc1ccccc1N1CC(C(=O)Nc2ccc(S(=O)(=O)N3CCCCC3)cc2)CC1=O (stereo not given)	-17%	3%	?	17%	16µM*	-3%
CCCCn1nnnc1C(c1ccccc1)N1CCN(C/C=C/c2ccccc2)CC1 (stereo not given)	.	.	?	3%	16µM*	.
CCOc1ccc(Oc2ccc(NS(=O)(=O)c3cc(C(=O)O)ccc3Cl)cc2)cc1	-4%	1%	-7%	-12%	20%	-3%
CCN=C(NCC)SC1CC(=O)N(c2ccc(F)cc2)C1=O (stereo not given)	-8%	7%	0%	-11%	-7%	?
SMILES	VDR inh	TDP1 inh	DT40 TDP1 CPT	PLK1 PBD block	DT40 TDP1 no CPT	KAT2A inh
COc1ccc(C2=NOC(Cn3nc(-c4ccccc4)cc3C(=O)NCc3ccccc3OC)C2)cc1 (stereo not given)	8%	1%	12µM*	-4%	10µM*	-9%
CCOC(=O)c1c(S(=O)(=O)NCc2ccc(C)o2)c(C)n(C)c1C	3%	3%	?	0%	-13%	-2%
COc1cccc(-c2ccc3c(N)c(C(=O)NCc4ccc(Cl)cc4)sc3n2)c1	-3%	.	?	.	?	1%
Fc1ccccc1Cc1noc(CN2CCC(OCc3cccnc3)CC2)n1	-1%	0%	?	-9%	23µM*	2%
COc1ccccc1Oc1ccc(NC(=O)c2ccccc2C)cc1	-11%	-4%	?	6%	23µM*	2%
COc1ccc(OCC(=O)NC(=S)NNC(=O)COc2ccc(Br)cc2Cl)cc1	?	14%	-7%	24µM*	?	-1%
Cc1ccc(SCC(c2ccccc2)N2CCN(C)CCC2=O)cc1 (stereo not given)	-10%	8%	.	.	.	.
CCOc1ccc2nc(NC(=O)c3nc(SCc4ccccc4F)ncc3Cl)sc2c1	11%	-7%	-26%	.	?	-5%
N#Cc1ccc(CS(=O)(=O)c2nnnn2-c2ccccc2)cc1	45µM*	2%	.	.	.	.
COc1ccccc1-c1nc(C#N)c(N2CCN(C(c3ccccc3)c3ccccc3)CC2)o1	9%	-6%	16µM*	-1%	23µM*	3%
O=C(CSc1nc2ccccc2n1Cc1cccc(Cl)c1)N1CCN(c2ccc(F)cc2)CC1	3%	0%	?	.	?	-5%
COc1ccc(NC(=O)c2sc3nc4c(c(-c5ccc(OC)cc5)c3c2N)C(=O)CC(C)(C)C4)cc1	-7%	.	23µM*	.	13µM*	-10%
COC(=O)c1ccc(OCC(O)CN(CCO)CCO)cc1 (stereo not given)	8%	-2%	-8%	-4%	-14%	-3%
OCCNc1nc(Nc2ccccc2Oc2ccccc2)nc(N2CCCC2)n1	-3%	.	.	.	.	.
CC(C)Oc1ccc(CN2CCCC(CO)(Cc3ccccc3)C2)cc1CO (stereo not given)	21%	.	29µM*	-1%	?	-3%
COc1ccc(CC2(CO)CCN(Cc3cc4ccccc4o3)CC2)cc1	15%	3%	16µM*	-10%	16µM*	-5%
O=C1COc2ccc(S(=O)(=O)Nc3cccc(Cl)c3)cc2N1	16%	4%	-20%	2%	2%	-6%
CN(C)c1ccc(N/C=C/C(=O)C(C)(C)C)cc1	16µM*	9%	18µM*	-3%	?	-6%

Screening results from PubChem BioAssay.
